A short description of test [1]: A CellTox Green Cytotoxicity Assay to monitor cytotoxicity in HEK293 cells - 32 hour (AID 1224881). Note: nearly all actives have a fitted effect of over 40% in size. Note: potency is the fitted concentration of half-maximal effect. The method in brief: (§1)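 Fluorescence from a DNA-binding dye excluded by viable cells was measured repeatedly in the same HEK293 wells (600 cells/well) during continuous compound exposure at 37 C. Each assay gives one read point: 0, 8, 16, 24, 32 or 40 h.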
Test [2] is described as follows: A CellTox Green Cytotoxicity Assay to monitor cytotoxicity in HepG2 cells - 0 hour (AID 1224882). Note: nearly all actives have a fitted effect of over 35% in size. In short, it runs like this: (§2)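 Real-time cytotoxicity: fluorescence of a cell-impermeant cyanine dye binding DNA of dead HepG2 cells, measured repeatedly (0–40 h) during compound exposure at 37 C. Cells seeded 600/well with reagent, dosed after 5 h.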
Test [3] can be described thus: A CellTox Green Cytotoxicity Assay to monitor cytotoxicity in HepG2 cells - 32 hour (AID 1224883). Note: nearly all actives have a fitted effect of over 50% in size. Note: potency is the fitted concentration of half-maximal effect. The method in brief: as §2
Test [4] can be described thus: A CellTox Green Cytotoxicity Assay to monitor cytotoxicity in HEK293 cells - 8 hour (AID 1224884). Note: nearly all actives have a fitted effect of over 35% in size. Note: potency is the fitted concentration of half-maximal effect. In short, it runs like this:
as §1

Test [5] is described as follows: qHTS RealTime-Glo MT Cell Viability Assay in HepG2 cells - 16 hour (AID 1224885). Note: nearly all actives have a fitted effect of over 50% in size. Note: potency is the fitted concentration of half-maximal effect. In short, it runs like this:
(§3)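 Real-time, nonlytic viability: 600 HepG2 cells/well mixed with NanoLuc enzyme plus prosubstrate; 5 h settle, compound (DMSO) added by pintool; luminescence monitored over 40 h at 37 C.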
(qHTS replaces the single test concentration by a dilution series.)

Test [6] can be described thus: qHTS RealTime-Glo MT Cell Viability Assay in HEK293 cells - 24 hour (AID 1224886). Note: nearly all actives have a fitted effect of over 50% in size. Note: potency is the fitted concentration of half-maximal effect. In short, it runs like this: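 Cells + reagent dispensed (600 cells/well, HEK293) → 5 h at 37 C/5% CO2 → 23 nL compound in DMSO pinned → 40 h at 37 C → luminescence read at 0, 8, 16, 24, 32, 40 h.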
Test [7] can be described thus: qHTS RealTime-Glo MT Cell Viability Assay in HEK293 cells - 8 hour (AID 1224887). Note: nearly all actives have a fitted effect of over 50% in size. Note: potency is the fitted concentration of half-maximal effect. The method in brief: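 Luminescence, which tracks viable cell number through reduction of the prosubstrate to a NanoLuc substrate, was read over continuous 37 C culture. Cells (600/well) were premixed with reagent and rested 5 h before 23 nL of compound in DMSO was pinned.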
The nature of test [8]: A CellTox Green Cytotoxicity Assay to monitor cytotoxicity in HEK293 cells - 16 hour (AID 1224888). Note: nearly all actives have a fitted effect of over 35% in size. Note: potency is the fitted concentration of half-maximal effect. The method in brief:
as §1

A short description of test [9]: qHTS RealTime-Glo MT Cell Viability Assay in HepG2 cells - 0 hour (AID 1224889). Note: nearly all actives have a fitted effect of over 50% in size. The method in brief: as §3
The nature of test [10]: qHTS assay to identify small molecule antagonists of the estrogen receptor alpha (ER-alpha) signaling pathway using the BG1 cell line in the presence of 0.1 nM 17-beta-estradiol - cell viability counter screen (AID 1259241). Note: nearly all actives have a fitted effect of over 40% in size. Note: potency is the fitted concentration of half-maximal effect. The method in brief:
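Estradiol-stimulated (0.1 nM) VM7Luc4E2 cells exposed to compounds 22 hr; viability measured by fluorescence of cleaved CellTiter-Fluor substrate after 30 min.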

Test [11] can be described thus: qHTS assay to identify small molecule antagonists of the androgen receptor (AR) signaling pathway using the MDA cell line in the presence of 0.5 nM R1881 - cell viability counter screen (AID 1259242). Note: nearly all actives have a fitted effect of over 45% in size. Note: potency is the fitted concentration of half-maximal effect. In short, it runs like this:
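Live-cell protease activity was measured by CellTiter-Fluor fluorescence after 30 min. Before that, MDA-kb2 MMTV-luciferase cells had 16 hr at 37C without CO2, exposed to test compounds and 0.5 nM R1881 final.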

Test [12] deals with Estrogen receptor (Homo sapiens) (UniProt P03372). The experiment in a line: qHTS assay to identify small molecule antagonists of the estrogen receptor alpha (ER-alpha) signaling pathway using the BG1 cell line in the presence of 0.1 nM 17-beta-estradiol (AID 1259244). Note: nearly all actives have a fitted effect of over 50% in size. Note: potency is the fitted concentration of half-maximal effect. The method in brief: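 Luciferase luminescence (ONE-Glo, 30 min at room temperature) was read after 22 hr at 37C exposure to compounds plus 17beta-estradiol at 0.1 nM final. Cells were VM7Luc4E2 with endogenous ER-alpha and an ERE-driven luciferase, pre-cultured 5 days in hormone-depleted medium.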

Test [13] in a line: qHTS assay to identify small molecule HDAC inhibitors (AID 1259364). Note: top concentration of the series differs between compounds; nearly all actives have a fitted effect of over 45% in size. The method in brief:
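Luminescence read after 30 min room-temperature HDAC-Glo incubation measures cellular class I/II HDAC activity. Compounds were applied for 2 hr at 37 C to HCT-116 wild-type cells seeded the day before.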

The nature of test [14]: qHTS assay to identify small molecule agonists of the sonic hedgehog signaling (Shh) pathway - cell viability counter screen (AID 1259366). Note: nearly all actives have a fitted effect of over 50% in size. Note: potency is the fitted concentration of half-maximal effect. In short, it runs like this: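 Same-well cytotoxicity read. Gli1-Luc reporter 3T3 cells; compounds 24hr, 37C/5% CO2; CellTiter-Fluor fluorescence.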
Test [15] in a line: qHTS assay to identify small molecule antagonists of the sonic hedgehog signaling (Shh) pathway - cell viability counter screen (AID 1259367). Note: nearly all actives have a fitted effect of over 55% in size. Note: potency is the fitted concentration of half-maximal effect. The method in brief: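 CellTiter-Fluor signal in conditioned medium-stimulated 3T3 Gli1-Luc cells, 23 hr compound exposure, 37C.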
The target of test [16] is Androgen receptor (Homo sapiens) (UniProt P10275). The experiment in a line: qHTS assay to identify small molecule antagonists of the androgen receptor (AR) signaling pathway using the MDA cell line in the presence of 0.5 nM R1881 (AID 1259243). Note: nearly all actives have a fitted effect of over 50% in size. In short, it runs like this: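 Luminescent reporter readout (ONE-Glo, 30 min, room temperature) after 16 hr co-treatment of MDA-kb2 cells with test compounds and 0.5 nM R1881 final, at 37C without CO2. The MMTV-driven luciferase responds to both AR and GR.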

The nature of test [17]: qHTS assay to identify small molecule HDAC inhibitors - cell viability counter screen (AID 1259365). The method in brief: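 After overnight seeding at 1,500 cells per well, wild-type HCT-116 cultures took up compounds in DMSO for 2hr at 37 C. Viable cell content came from luminescence with CellTiter-Glo.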
The nature of test [18]: qHTS assay to identify small molecule agonists of the sonic hedgehog signaling (Shh) pathway (AID 1259368; calls by dose curve;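 note: NIH/3T3-derived 3T3Gli1-Luc cells carrying a stable Gli1-driven firefly luciferase reporter; series mostly up to about 92 µM; nearly all actives have a fitted effect of over 15% in size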). The method in brief: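 Luminescence was read after 30 min at room temperature with luciferase reagent. Before that, 3T3Gli1-Luc cells (NIH/3T3 clone, stable Gli1-Luc reporter; 2,000/well) were exposed to compounds for 24 hr at 37C, 5% CO2, compounds being added 4 hr post-plating.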

The nature of test [19]: A CellTox Green Cytotoxicity Assay to monitor cytotoxicity in HepG2 cells - 8 hour (AID 1224890). Note: nearly all actives have a fitted effect of over 45% in size. In short, it runs like this: as §2
The nature of test [20]: qHTS assay to identify small molecule phospholipidosis (PLD) inducers (AID 1259344; active = well fitted curve in the direction sought with a large enough effect; an effect the other way counts as inactive or inconclusive). In short, it runs like this: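 Accumulated phospholipid, stained red by LipidTOX during 24 h compound treatment of HepG2 cells at 37 C, is quantified from images as pit number and intensity, normalised per cell using Hoechst-stained nuclei.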

Values joined by “and” are separate entries in the source; they are usually repeats but may differ in a detail not shown here. Equal entries are not always repeated. Records with an inconclusive call do not appear. A structure can be active in one record and inactive in another. Active and inactive are the calls of the source. Unless noted, calls come from the whole dose curve; as a rule, active = well fitted curve in the direction sought with a large enough effect in the repeat runs; inconclusive = weak or mixed curves; inactive = no such curve, though single readings can be large; an effect the other way counts as inactive or inconclusive.

Estrogen receptor (Homo sapiens), sequence (P03372 whole entry, looked up): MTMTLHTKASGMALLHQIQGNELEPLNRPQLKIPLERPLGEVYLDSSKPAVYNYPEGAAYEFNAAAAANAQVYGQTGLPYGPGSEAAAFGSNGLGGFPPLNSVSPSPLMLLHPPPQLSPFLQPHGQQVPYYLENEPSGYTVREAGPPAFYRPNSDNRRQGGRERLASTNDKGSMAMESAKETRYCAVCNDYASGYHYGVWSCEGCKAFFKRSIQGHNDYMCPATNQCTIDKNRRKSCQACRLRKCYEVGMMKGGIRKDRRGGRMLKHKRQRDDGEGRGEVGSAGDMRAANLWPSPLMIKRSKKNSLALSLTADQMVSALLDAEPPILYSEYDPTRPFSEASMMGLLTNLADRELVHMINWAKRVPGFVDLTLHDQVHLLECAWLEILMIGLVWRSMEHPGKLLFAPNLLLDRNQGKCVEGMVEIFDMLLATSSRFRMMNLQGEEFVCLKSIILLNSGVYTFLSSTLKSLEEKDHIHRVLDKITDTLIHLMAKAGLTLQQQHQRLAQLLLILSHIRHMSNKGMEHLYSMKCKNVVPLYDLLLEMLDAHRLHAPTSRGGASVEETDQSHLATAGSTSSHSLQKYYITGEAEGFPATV
Androgen receptor (Homo sapiens), sequence (P10275 whole entry, looked up): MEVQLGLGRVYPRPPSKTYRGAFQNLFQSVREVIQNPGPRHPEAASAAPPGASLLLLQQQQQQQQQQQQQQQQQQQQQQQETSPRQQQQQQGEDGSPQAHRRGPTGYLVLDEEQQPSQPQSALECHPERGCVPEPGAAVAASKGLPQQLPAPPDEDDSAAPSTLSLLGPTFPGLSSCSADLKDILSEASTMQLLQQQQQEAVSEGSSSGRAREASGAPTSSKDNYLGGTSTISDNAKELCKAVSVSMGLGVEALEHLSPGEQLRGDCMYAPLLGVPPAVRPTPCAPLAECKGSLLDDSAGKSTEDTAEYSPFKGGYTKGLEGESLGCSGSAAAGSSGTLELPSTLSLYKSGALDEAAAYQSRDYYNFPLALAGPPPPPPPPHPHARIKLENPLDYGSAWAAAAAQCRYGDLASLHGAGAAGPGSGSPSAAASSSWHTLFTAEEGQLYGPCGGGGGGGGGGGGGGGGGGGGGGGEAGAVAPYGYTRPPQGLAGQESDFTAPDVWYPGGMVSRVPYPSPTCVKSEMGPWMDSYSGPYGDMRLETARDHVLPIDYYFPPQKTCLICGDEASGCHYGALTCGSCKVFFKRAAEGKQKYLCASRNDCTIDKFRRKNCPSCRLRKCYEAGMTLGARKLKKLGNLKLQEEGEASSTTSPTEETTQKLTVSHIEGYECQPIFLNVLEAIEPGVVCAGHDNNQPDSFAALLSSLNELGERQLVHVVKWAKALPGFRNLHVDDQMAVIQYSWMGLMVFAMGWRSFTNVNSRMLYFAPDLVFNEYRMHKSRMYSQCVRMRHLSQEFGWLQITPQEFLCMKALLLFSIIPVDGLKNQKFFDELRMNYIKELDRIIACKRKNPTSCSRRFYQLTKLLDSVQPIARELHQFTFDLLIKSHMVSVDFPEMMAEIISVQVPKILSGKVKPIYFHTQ

Take `CCC[CH2][Sn]([Cl])([Cl])[CH2]CCC`: the Potency in test [1] was 442 nM (active) and 1.38 µM (active); in [3] it was 351 nM (active) and 490 nM (active); in [4], “inactive and 49 µM (active)”; in test [5], 701 nM (active) and 616 nM (active); in test [6], 111 nM (active) and 138 nM (active); in [7] it was 0.111 µM (active). Moreover, the Potency in [8] was 786 nM (active) and 24.5 µM (active); in test [10], 1.74 µM (active) and 2.43 µM (active); in test [11] it was 874 nM (active) and 611 nM (active); in [12] it was 1.23 µM (active) and inactive; in test [14] it was 276 nM (active) and 433 nM (active); in [15], 552 nM (active) and 770 nM (active). In addition, the Potency result in [2], in test [9] and in test [13] was “inactive” each time.
Regarding `CC(C)(c1ccc(OCC2CO2)cc1)c1ccc(OCC2CO2)cc1` (centres undefined), the Potency result in [1], in test [2], in [3], in test [4], in test [5] and in [6] was “inactive” throughout. Also, the Potency entry in test [7], in [8], in test [9], in test [10], in test [11] and in test [16] was “inactive” each time. Besides, the Potency entry in test [12], in test [13], in test [17] and in test [15] was “inactive” in each case.
In the case of `O=P(OCCCl)(OCCCl)OCCCl`, the Potency entry in test [1], in test [2], in test [3], in test [4], in test [5] and in [6] was “inactive” throughout. The Potency entry in [7], in [8], in test [9], in test [10], in test [11] and in test [13] was “inactive” in each case. Further, the Potency entry in [14], in test [15] and in test [18] was “inactive” each time.
Consider `O=S(=O)(O)C(F)(F)C(F)(F)C(F)(F)C(F)(F)C(F)(F)C(F)(F)C(F)(F)C(F)(F)F`, for which the Potency in [1] is 33 µM (active) and inactive and 21.9 µM (active); in [3] it was 18.6 µM (active) and inactive; in [4] it was 37 µM (active) and inactive and 11 µM (active). The Potency result in test [2], in [5], in [6], in [7], in test [19] and in test [10] was “inactive” each time. Besides, the Potency result in test [11], in [13], in test [17], in test [15] and in test [18] was “inactive” throughout.
`CC(C)COC(=O)c1ccccc1C(=O)OCC(C)C`: the Potency entry in test [1], in test [2], in [3], in [4], in test [5] and in [6] was “inactive” in each case. Further, the Potency entry in [7], in test [8], in [9], in [10], in test [11] and in [12] was “inactive” in each case. In addition, the Potency entry in test [13], in [15] and in test [18] was “inactive” each time.
As for `CCOP(=S)(OCC)OP(=S)(OCC)OCC`, the Potency entry in [1], in test [2], in [3], in test [4], in test [5] and in [6] was “inactive” in each case. Further, the Potency result in test [7], in test [8], in [9], in test [10], in test [16] and in test [13] was “inactive” each time. In addition, in [15], the Potency result is “inactive”.
`C[C@]12CC[C@H]3[C@@H](CCC4=CC(=O)CC[C@@H]43)[C@@H]1CC[C@@H]2O`: the Potency entry in [1], in test [2], in test [3], in test [4], in test [6] and in test [7] was “inactive” throughout. In addition, the Potency result in [8], in [9], in test [19], in test [10], in [11] and in test [12] was “inactive” throughout. Further, the Potency result in test [13], in test [14] and in test [15] was “inactive” each time. Moreover, the result in test [20] was inactive.
On to `Clc1cccc(C(Cl)(Cl)Cl)n1`, for which the Potency entry in [1], in test [2], in test [4], in test [6], in test [7] and in test [8] was “inactive” throughout. The Potency entry in test [9], in [10], in test [11], in test [16], in [12] and in [13] was “inactive” in each case. Moreover, the Potency entry in test [17] and in test [15] was “inactive” throughout. Also, in [3], the Potency is 54.5 µM (active).

For the origin of these results see PubChem BioAssay (Tox21).
